Rows were chosen to be rich in hits. Some 2.3% of all compounds tested hit in one or more screens of this group.
MCL1 BIM primary – inhibitors of MCL1 binding to BIM-BH3, primary screen, biochemical, fluorescence polarization. Induced myeloid leukemia cell differentiation protein Mcl-1 (Homo sapiens), Q07820. AID 2057, 2009. inhibition, % at 10.9 µM. 320,000 tested, 0.68% active. GST-MCL1 / FITC-Bim-BH3 fluorescence polarization;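 active = inhibition above the mean inhibition of all tested compounds plus 3 SD, set per campaign, cut at about 40% in these data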;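 also: 0% = DMSO wells and 100% = unlabeled Bim-BH3 peptide control; higher means more loss of mP so more displacement of Bim peptide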
Mcl1-Noxa inh – Mcl-1/Noxa binding inhibitors, primary screen, biochemical, TR-FRET, 1536-well. inhibition, % at 21.7 µM. TR-FRET Mcl-1/Noxa peptide binding, 2 h. 220,000 tested, 1.5% active. Induced myeloid leukemia cell differentiation protein Mcl-1 (Homo sapiens), Q07820;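 active = compounds that cut the protein-peptide binding signal by more than 50% relative to plate controls in a single-dose test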;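 also: His-tagged Mcl-1 with rhodamine Noxa BH3 peptide and terbium anti-His antibody; 0% = Mcl-1 plus Noxa peptide wells and 100% = peptide-only wells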
BCLXL inh – inhibitors of human Bcl-xL, primary screen, biochemical, fluorescence polarization, HTS; GST-Bcl-xL / FITC-Bim BH3 peptide fluorescence polarization; inhibition, % at 10.9 µM; 320,000 tested, 0.7% active;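 active = inhibition above the mean of all tested compounds plus 3 SD, cutoff set per campaign, cut at about 30% in these data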;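 also: 0% = DMSO wells and 100% = unlabeled Bim-BH3 peptide competitor; inhibitors lower millipolarization by displacing the labeled peptide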
Target sequence (Q07817 whole entry, looked up): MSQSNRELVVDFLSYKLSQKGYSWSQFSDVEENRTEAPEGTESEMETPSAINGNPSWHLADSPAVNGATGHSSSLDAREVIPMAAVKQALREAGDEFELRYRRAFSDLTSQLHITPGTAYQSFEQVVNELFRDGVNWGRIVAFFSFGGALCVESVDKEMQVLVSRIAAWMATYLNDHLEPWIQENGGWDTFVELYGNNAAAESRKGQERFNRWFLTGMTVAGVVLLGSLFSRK
Mcl1 Bid PPI – Mcl-1/Bid binding inhibitors, primary screen, biochemical, TR-FRET, 1536-well; TR-FRET Mcl-1/Bid-Dy647 peptide binding; 220,000 tested, 0.97% active; Induced myeloid leukemia cell differentiation protein Mcl-1 (Homo sapiens), Q07820; inhibition, % at 21.7 µM;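 active = compounds that cut the binding signal by more than half at the single screening dose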;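 also: His-tagged Mcl-1 with europium anti-His antibody binding Bid BH3 peptide; 0% = Mcl-1 plus peptide wells and 100% = peptide-only wells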
GLD-1 RNA inh – GLD-1/TGE RNA complex disruptors, primary screen, biochemical, fluorescence polarization; Female germline-specific tumor suppressor gld-1 (Caenorhabditis elegans), Q17339; purified GLD-1 + fluorescein TGE RNA; inhibition, % at 5.96 µM; 320,000 tested, 0.44% active; AID 2280, 2010;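 active = percent inhibition above a per-plate cutoff, the plate mean of test compounds plus 3 SD, cut at about 30% in these data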;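 also: 0% = DMSO wells with GLD-1 and probe and 100% = wells lacking GLD-1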
Mcl-1 Bim block – inhibitors of Bim peptide binding to Mcl-1, primary screen, biochemical, bead-based flow cytometry, multiplex | Induced myeloid leukemia cell differentiation protein Mcl-1 (Homo sapiens), Q07820 | Bim peptide-Mcl-1 binding | inhibition, % at 10 µM | 190,000 tested, 0.1% active; in the data active = inhibition above about 40%;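 also: 0% = no compound tracer wells and 100% = peptide blocker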
Bcl-xL conf – Bcl-xL inhibitors blocking Bim BH3 binding, confirmation, counter-screen for MCL1 inhibitor project, biochemical, fluorescence polarization; GST-Bcl-xL / FITC-Bim BH3 peptide FP binding; inhibition, % at 10.9 µM; AID 2166, 2009; 1,700 tested, 54% active; shares compounds with MCL1 BIM primary;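 active = inhibition above a cutoff equal to the mean inhibition of all tested compounds plus 3 SD, cut at about 30% in these data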;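 also: 0% = DMSO wells and 100% = unlabeled Bim BH3 control peptide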
MCL1 inh confirm – inhibitors of MCL1 binding to BIM-BH3, confirmation, biochemical, fluorescence polarization, triplicate; shares compounds with MCL1 BIM primary; GST-MCL1 / FITC-Bim-BH3 fluorescence polarization; inhibition, % at 10.9 µM; 1,700 tested, 61% active; AID 2168, 2009;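 active = inhibition above the average of all tested compounds plus 3 SD, cut at about 40% in these data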;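 also: 0% = DMSO wells and 100% = unlabeled Bim-BH3 control peptide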
* hit, by the source's call; / = no result given; + = active, no number.

SMILES	MCL1 BIM primary	Mcl1-Noxa inh	BCLXL inh	Mcl1 Bid PPI	GLD-1 RNA inh	Mcl-1 Bim block	Bcl-xL conf	MCL1 inh confirm
CC(C)c1ccc(-c2nc3c([nH]2)c(=O)n(C)c(=O)n3C)cc1	4.4	-2.9	2.5	-19.4	-2.5	-3.0	/	/
O=C(N/N=C/c1cccc(F)c1)c1cc(-c2ccco2)nc2ccccc12	73.6*	90.5*	16.3	-18.6	3.9	-2.0	24.4	63.6*
CN1CCN(C(CNC(=O)C(=O)NC2CCCCC2)c2ccc(F)cc2)CC1 (stereo not given)	5.6	/	8.6	/	9.8	/	/	/
O=C(NCCS(=O)(=O)N1CCN(c2ccc(F)cc2)CC1)C12CC3CC(CC(C3)C1)C2	2.0	/	4.2	/	9.0	/	/	/
CN(Cc1ccccc1)C(=O)COC(=O)COc1ccc(C#N)cc1	1.4	/	-2.3	/	4.4	/	/	/
CCOC(=O)c1nn(-c2ccc(OC)cc2)c(=O)c2c(N)scc12	3.9	28.9	-0.6	-3.8	5.8	-4.0	/	/
Cc1cc(/C=N/NC(N)=S)c(O)c(/C=N/NC(N)=S)c1	+	-20.6	+	-51.8	189.0*	/	189.4*	+
Cc1ccccc1-n1c(SCc2c(C)noc2C)nnc1-c1cccnc1	143.8*	14.5	133.2*	-13.1	88.9*	-7.0	116.2*	135.8*
Nc1c(C(=O)Nc2ccc(S(=O)(=O)N3CCCC3)cc2)sc2nc3ccc(OC(F)(F)F)cc3cc12	48.4*	17.1	57.3*	-38.0	22.9	1.0	35.5*	41.7*
CCc1n[nH]c(=S)n1/N=C/c1cc(OC)cc([N+](=O)[O-])c1O	59.9*	78.2*	4.8	-125.7	4.1	1.0	16.4	67.7*
Cc1cc2nc3c(=O)n(CCc4ccccc4)c(=O)[nH]c3nc2cc1N	+	-158.4	+	-52.6	189.4*	/	189.8*	+
COc1cccc(C2c3[nH]c4ccccc4c3C[C@H]3C(=O)N(CCCO)CC(=O)N23)c1OC (stereo not given in full)	-2.2	/	0.7	/	1.3	/	/	/
Cc1ccc(-c2ccccc2NC(=O)CS(=O)CC(=O)Nc2ccc(C)c(Cl)c2)o1 (stereo not given)	140.6*	/	119.1*	/	140.1*	/	11.0	15.3
CN(C)c1ccc(C(=O)/C=C/c2cccnc2)cc1	-9.2	/	-7.2	/	-4.6	/	/	/
NS(=O)(=O)c1cccc(NC(=O)c2ccc(S(=O)(=O)N3CCCCCC3)cc2)c1	/	/	/	/	-7.5	/	/	/
COC(=O)CCCCC1SCC(NC(=O)OC)C1NC(=O)OC (stereo not given)	48.7*	-1.4	6.2	-26.4	-2.6	0.0	5.4	2.1
CN(CC(=O)Nc1sccc1C#N)C1CCCCC1	111.7*	61.5*	61.0*	-6.5	62.1*	-4.0	21.5	23.4
Fc1ccc(NCc2cccnc2)cc1F	70.9*	15.1	63.5*	32.8	24.0	-1.0	69.8*	90.5*
CCc1noc(C)c1C(=O)Nc1ccccc1N1CCOCC1	-15.5	/	-17.1	/	1.7	/	/	/
COc1cc(NC(C)C(=O)N2CC(C)OC(C)C2)cc(OC)c1 (stereo not given)	82.2*	25.4	72.5*	0.6	-23.1	6.0	16.0	15.2
CCOC(=O)C1=C(N)n2c(s/c(=C\c3ccncc3)c2=O)=C(C(=O)OCC)C1c1ccncc1 (stereo not given)	3.8	19.4	2.5	30.8	0.4	0.0	/	/
CCN(CC)C(=O)Oc1ccc2c(c1)O/C(=C\c1ccco1)C2=O	1.2	/	1.8	/	-3.0	/	/	/

From PubChem
